# Test results reported in PMC7862700, “An all-to-all approach to the identification of sequence-specific readers for epigenetic DNA modifications on cytosine”.
# Assays:
# Assay in all cases: DAPPL (digital affinity profiling via proximity ligation, sequencing); 10 mM Tris-HCl pH 7.5, 50 mM NaCl, 1 mM DTT, 4% glycerol, room temperature, 30 min; GST-TFs on glutathione beads, 16-mer random dsDNA library, 0.1% formaldehyde crosslink after washing; high values mean tight binding
# Conditions in all cases: protein: recombinant; tags: N-terminal GST; dsDNA, one strand shown
# [1] = molecular target: ELF4 (Homo sapiens, UniProt Q99607 1-663)
# Chain of ELF4 (Q99607 whole entry, the tested form may be a part): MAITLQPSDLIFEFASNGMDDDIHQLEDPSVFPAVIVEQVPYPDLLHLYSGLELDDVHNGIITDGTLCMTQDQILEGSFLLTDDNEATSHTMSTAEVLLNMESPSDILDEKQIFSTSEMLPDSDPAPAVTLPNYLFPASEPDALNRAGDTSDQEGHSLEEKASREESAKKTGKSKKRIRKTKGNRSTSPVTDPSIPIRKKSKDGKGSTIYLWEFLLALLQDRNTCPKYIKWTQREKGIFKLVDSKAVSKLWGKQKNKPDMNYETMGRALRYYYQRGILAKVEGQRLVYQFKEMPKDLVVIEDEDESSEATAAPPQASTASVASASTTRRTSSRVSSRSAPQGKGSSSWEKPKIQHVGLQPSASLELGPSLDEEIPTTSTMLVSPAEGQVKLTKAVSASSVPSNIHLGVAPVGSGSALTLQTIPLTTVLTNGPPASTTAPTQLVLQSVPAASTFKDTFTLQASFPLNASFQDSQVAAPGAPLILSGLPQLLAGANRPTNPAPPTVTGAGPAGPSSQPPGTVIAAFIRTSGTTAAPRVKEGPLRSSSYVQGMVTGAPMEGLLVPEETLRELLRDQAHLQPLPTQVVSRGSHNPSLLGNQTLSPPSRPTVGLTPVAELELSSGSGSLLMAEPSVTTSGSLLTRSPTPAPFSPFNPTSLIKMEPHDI
# Procedure, shortened: (§1)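 Pools were built from human transcription factors expressed in yeast as GST fusions, captured on glutathione beads and DNA-barcoded, along with a tag-only sample. Incubation with 200 nmole of a 16-mer random double-stranded DNA library lasted 30 min at room temperature in Tris/NaCl/DTT/glycerol buffer, and was followed by washing, 0.1% formaldehyde crosslinking, proximity ligation, PCR amplification and Illumina NextSeq500 sequencing. Binding signal is the quotient of each hexamer's read frequency for a factor and its frequency for the tag-only sample.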
# [2] = molecular target: T1, ETV2 (Homo sapiens, UniProt O00321 1-342)
# T1 sequence: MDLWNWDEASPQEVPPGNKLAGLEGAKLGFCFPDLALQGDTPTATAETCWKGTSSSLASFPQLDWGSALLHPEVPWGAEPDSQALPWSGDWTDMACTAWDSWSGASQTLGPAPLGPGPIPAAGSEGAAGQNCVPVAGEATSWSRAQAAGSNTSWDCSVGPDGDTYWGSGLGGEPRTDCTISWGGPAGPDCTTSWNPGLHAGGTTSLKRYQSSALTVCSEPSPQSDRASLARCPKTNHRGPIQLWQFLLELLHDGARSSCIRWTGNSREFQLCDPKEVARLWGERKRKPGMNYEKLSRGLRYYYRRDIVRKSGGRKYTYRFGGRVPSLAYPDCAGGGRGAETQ
# Procedure, shortened: as §1
# [3] = molecular target: T2, ELF3 (Homo sapiens, UniProt P78545 1-371)
# T2 sequence: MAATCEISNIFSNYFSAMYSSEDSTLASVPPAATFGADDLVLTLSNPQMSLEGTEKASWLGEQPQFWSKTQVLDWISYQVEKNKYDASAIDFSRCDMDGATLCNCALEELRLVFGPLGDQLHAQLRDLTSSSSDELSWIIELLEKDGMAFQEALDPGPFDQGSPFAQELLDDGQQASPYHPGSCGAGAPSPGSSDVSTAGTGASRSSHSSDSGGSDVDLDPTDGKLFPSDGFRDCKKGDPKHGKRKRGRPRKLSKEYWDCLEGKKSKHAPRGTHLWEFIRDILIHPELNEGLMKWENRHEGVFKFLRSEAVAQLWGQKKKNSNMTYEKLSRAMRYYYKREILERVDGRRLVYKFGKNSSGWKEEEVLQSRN
# Procedure, shortened: as §1
# [4] = molecular target: ETV1 (Homo sapiens, UniProt P50549 1-477)
# Chain of ETV1 (P50549 whole entry): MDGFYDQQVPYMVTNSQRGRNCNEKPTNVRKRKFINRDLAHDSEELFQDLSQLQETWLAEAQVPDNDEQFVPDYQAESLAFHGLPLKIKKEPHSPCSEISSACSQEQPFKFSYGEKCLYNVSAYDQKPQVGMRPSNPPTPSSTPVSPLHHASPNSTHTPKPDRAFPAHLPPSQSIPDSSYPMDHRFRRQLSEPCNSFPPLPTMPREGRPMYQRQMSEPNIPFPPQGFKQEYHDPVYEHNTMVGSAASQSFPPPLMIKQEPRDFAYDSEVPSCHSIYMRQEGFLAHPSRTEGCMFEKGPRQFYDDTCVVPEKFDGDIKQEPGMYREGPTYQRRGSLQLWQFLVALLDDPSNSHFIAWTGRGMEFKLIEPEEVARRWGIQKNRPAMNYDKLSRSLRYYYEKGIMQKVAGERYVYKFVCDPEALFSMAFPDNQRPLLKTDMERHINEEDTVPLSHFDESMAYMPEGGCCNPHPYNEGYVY
# Procedure, shortened: as §1
# [5] = molecular target: T3, ERF (Homo sapiens, UniProt P50548 1-548)
# T3 sequence: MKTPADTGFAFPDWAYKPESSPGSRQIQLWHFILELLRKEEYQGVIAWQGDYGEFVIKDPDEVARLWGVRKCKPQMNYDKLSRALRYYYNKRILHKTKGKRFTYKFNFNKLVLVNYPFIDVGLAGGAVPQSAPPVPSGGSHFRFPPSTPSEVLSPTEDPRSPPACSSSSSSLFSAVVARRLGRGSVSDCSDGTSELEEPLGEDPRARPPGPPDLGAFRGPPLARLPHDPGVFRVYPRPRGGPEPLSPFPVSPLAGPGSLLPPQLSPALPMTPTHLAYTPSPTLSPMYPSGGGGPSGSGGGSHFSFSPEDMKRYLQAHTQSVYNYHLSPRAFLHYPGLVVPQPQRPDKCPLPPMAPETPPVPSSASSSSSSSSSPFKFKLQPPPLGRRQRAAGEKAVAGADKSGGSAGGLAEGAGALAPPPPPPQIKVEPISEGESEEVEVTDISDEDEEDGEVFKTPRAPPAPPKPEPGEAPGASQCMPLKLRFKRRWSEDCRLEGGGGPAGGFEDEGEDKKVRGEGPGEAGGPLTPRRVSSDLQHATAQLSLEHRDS
# Procedure, shortened: as §1
# [6] = molecular target: T4, ETV3L (Homo sapiens, UniProt Q6ZN32 1-361)
# T4 sequence: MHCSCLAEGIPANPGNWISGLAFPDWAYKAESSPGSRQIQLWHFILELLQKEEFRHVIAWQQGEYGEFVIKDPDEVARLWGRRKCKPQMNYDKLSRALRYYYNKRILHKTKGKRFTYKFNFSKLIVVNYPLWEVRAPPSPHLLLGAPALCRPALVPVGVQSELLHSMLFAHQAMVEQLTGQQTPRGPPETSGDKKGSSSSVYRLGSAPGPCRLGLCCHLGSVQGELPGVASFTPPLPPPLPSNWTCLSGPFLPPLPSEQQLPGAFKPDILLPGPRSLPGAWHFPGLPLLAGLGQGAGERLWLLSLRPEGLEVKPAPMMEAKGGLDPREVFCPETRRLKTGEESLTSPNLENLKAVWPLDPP
# Procedure, shortened: as §1
# [7] = molecular target: T5, ETS2 (Homo sapiens, UniProt P15036 1-469)
# T5 sequence: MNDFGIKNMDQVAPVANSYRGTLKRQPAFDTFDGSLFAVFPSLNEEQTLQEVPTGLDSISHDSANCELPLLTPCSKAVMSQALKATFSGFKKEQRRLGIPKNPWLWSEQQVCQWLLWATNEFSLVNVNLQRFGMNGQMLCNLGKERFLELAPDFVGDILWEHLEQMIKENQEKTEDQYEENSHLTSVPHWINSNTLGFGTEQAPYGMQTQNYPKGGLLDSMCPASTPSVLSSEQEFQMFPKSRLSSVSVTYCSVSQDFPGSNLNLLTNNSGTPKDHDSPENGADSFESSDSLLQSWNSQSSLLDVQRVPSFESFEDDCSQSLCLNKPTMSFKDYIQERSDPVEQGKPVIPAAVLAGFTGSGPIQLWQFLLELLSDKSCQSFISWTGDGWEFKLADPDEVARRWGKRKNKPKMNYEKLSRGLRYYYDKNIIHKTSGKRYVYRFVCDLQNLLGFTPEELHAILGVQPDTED
# Procedure, shortened: as §1
# [8] = molecular target: T6, ETV7 (Homo sapiens, UniProt Q9Y603 1-341)
# T6 sequence: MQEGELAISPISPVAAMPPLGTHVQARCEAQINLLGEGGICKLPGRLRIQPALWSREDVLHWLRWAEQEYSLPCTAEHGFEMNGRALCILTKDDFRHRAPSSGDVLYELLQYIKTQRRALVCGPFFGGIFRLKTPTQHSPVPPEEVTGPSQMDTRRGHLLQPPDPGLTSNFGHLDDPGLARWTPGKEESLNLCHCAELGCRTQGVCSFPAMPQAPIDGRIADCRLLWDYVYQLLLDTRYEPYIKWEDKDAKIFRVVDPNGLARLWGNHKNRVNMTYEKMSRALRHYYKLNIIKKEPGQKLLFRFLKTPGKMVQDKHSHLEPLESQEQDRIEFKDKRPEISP
# Procedure, shortened: as §1
# [9] = molecular target: T7, ETV3 (Homo sapiens, UniProt P41162-2 1-143)
# T7 sequence: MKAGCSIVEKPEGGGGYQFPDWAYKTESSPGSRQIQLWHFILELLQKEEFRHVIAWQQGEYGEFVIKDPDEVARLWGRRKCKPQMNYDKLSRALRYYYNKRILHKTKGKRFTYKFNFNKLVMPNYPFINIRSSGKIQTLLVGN
# Procedure, shortened: as §1
# [10] = molecular target: ETV6 (Homo sapiens, UniProt P41212 1-452)
# Chain of ETV6 (P41212 whole entry): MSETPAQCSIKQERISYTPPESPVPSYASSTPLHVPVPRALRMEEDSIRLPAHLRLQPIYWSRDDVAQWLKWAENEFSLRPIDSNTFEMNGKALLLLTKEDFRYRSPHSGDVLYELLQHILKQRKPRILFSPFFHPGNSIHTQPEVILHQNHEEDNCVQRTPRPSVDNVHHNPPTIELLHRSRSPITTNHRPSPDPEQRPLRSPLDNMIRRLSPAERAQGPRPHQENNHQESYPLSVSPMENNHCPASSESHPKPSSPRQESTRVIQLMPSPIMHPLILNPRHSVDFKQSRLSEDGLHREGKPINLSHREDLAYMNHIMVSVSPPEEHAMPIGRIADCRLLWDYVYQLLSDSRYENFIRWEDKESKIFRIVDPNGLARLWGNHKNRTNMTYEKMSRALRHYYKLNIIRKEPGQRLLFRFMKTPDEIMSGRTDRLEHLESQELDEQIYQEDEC
# Procedure, shortened: as §1
sequence,measurement,setting,value
CTGCGG,binding signal,[1],"1.14 fold enrichment (6-mer frequency, TF over GST control)"
same,binding signal,[2],"1.25 fold enrichment (6-mer frequency, TF over GST control)"
same,binding signal,[3],"1.2 fold enrichment (6-mer frequency, TF over GST control)"
same,binding signal,[4],"1.15 fold enrichment (6-mer frequency, TF over GST control)"
same,binding signal,[5],"1.04 fold enrichment (6-mer frequency, TF over GST control)"
same,binding signal,[6],"1.17 fold enrichment (6-mer frequency, TF over GST control)"
same,binding signal,[7],"1.12 fold enrichment (6-mer frequency, TF over GST control)"
same,binding signal,[8],"1.18 fold enrichment (6-mer frequency, TF over GST control)"
same,binding signal,[9],"1.14 fold enrichment (6-mer frequency, TF over GST control)"
same,binding signal,[10],"1.09 fold enrichment (6-mer frequency, TF over GST control)"
